Assay outcomes deposited in PubChem BioAssay by National Center for Advancing Translational Sciences (NCATS).
POLB inh – qHTS Assay for Inhibitors of DNA Polymerase Beta; P06746; hit rate 1.3% among 340,000; AID 485314, 2010; Pol beta primer extension/strand displacement, fluorescence kinetic; Potency, µM (series often up to 114 µM), inactives show at the highest dose activity change, negative = inhibition, usual class: inhibitors; further: potency means the concentration at half of the fitted maximal effect; on the % scale 0 is the no-effect control and ±100 the full control effect
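Pol beta (10 nM) was preincubated with compound for 15 min at room temperature. The reaction was then started with 50 nM substrate and read immediately and after a further 10 min at room temperature.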
Pol kappa inh – qHTS for Inhibitors of Polymerase Kappa; hit rate 0.53% among 400,000; Potency, µM (doses to about 107 µM), inactives show top-dose activity, negative = inhibition, actives largely listed as inhibitors; purified Pol kappa, fluorescent DNA synthesis assay, 10 min; DNA polymerase kappa (Homo sapiens), Q9UBT6; further: potency means the concentration at half of the fitted maximal effect; on the % scale 0 is the no-effect control and ±100 the full control effect
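10 nM Pol kappa was preincubated with compounds for 15 min at room temperature. Reaction started with 50 nM (final) substrate. Fluorescence read kinetically at 0 and 10 min.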
FEN1 inh – qHTS Assay for the Inhibitors of Human Flap endonuclease 1 (FEN1); Recombinant FEN1 flap cleavage, fluorescence, 15 min; Potency, µM (series often up to 114 µM), for inactives: at the highest dose activity change, negative = inhibition, most hits filed as inhibitors; hit rate 0.35% among 390,000; AID 588795, 2011; further: potency means the concentration at half of the fitted maximal effect; on the % scale 0 is the no-effect control and ±100 the full control effect; nearly all actives have a fitted effect of over 65% in size
Target sequence (P39748 whole entry, looked up): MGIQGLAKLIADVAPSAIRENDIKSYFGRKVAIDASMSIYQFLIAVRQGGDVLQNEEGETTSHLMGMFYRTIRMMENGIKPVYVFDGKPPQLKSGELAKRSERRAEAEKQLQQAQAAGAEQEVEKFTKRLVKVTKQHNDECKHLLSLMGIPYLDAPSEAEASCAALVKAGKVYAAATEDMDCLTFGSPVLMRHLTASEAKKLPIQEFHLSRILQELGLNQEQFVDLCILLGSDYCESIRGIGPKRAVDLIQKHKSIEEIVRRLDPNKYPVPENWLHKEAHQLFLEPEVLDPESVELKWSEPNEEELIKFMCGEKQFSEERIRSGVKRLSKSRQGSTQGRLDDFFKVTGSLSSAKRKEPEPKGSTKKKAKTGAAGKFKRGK
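Compounds are tested as a concentration series against 10 nM FEN1; after a 15 min room-temperature preincubation, 50 nM substrate starts cleavage, with plate reads at 0 and 15 min. Normalized responses are fitted by a Hill equation.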
Pol eta inh – qHTS for Inhibitors of Polymerase Eta; DNA polymerase eta (Homo sapiens), Q9Y253; AID 588591, 2011; Potency, µM (top dose mostly 114 µM), for the others: at the highest dose activity change, negative = inhibition, actives largely listed as inhibitors; hit rate 1.2% among 390,000; recombinant Pol eta, fluorescent DNA replication assay; further: potency means the concentration at half of the fitted maximal effect; on the % scale 0 is the no-effect control and ±100 the full control effect
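Pol eta (10 nM) was preincubated with compounds for 15 min at room temperature, after which fluorescent replication substrate (50 nM final) was added to start the reaction. Fluorescence was read kinetically at 0 and 10 min.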
PI5P4Ka inh – qHTS for Inhibitors of phosphatidylinositol 5-phosphate 4-kinase (PI5P4K). Phosphatidylinositol 5-phosphate 4-kinase type-2 alpha (Homo sapiens), P48426. PI5P4Kalpha enzyme, ADP-Glo luminescence, 60 min; hits give low values. max response, %. hit rate 1.2% among 330,000; active means max response of -50% or lower; inconclusive means between -30% and -50%; inactive means -30% or higher; further: value at the top dose of about 77 µM; on the % scale 0 is the no-effect control and ±100 the full control effect
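ADP-Glo luminescence end-point read after a 60 min room-temperature kinase reaction of PI5P4Kalpha plus substrate, initiated with ATP at 5 microM final. Buffer: 0.038 M HEPES pH 7.4, EGTA, 0.1% CHAPS, 5% DMSO.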
Pol iota inh – qHTS for Inhibitors of Polymerase Iota; hit rate 1% among 390,000; Potency, µM (series often up to 115 µM), for inactives: at the highest dose activity, negative = inhibition, hits mostly inhibitors; Pol iota fluorescent replication assay, 10 min; DNA polymerase iota (Homo sapiens), Q9UNA4; further: potency means the concentration at half of the fitted maximal effect
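Pol iota at 10 nM preincubated 15 min with compounds at room temperature; reaction started with fluorescent substrate, 50 nM final. Fluorescence read kinetically at 0 and 10 min; buffer-only wells as negative control.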
An asterisk follows results filed as active; ? = inconclusive; nt = no result given; ! = not confirmed by another sample; [ ] = another dose, or the depositor's remark. A selection: hits, their analogues and other compounds. The true share with any hit is near 2.8%. Unless noted, the call rests on the fitted dose curve; in most records, active means well fitted curve in the direction sought with a large enough effect; inconclusive means small, poorly fitted or top-dose-only effect, or another doubt; inactive means no such curve, though single readings can be large; an effect the other way counts as inactive or inconclusive.

SMILES	POLB inh	Pol kappa inh	FEN1 inh	Pol eta inh	PI5P4Ka inh	Pol iota inh
Nc1nc(NCc2ccc(F)cc2)c2[nH]cnc2n1	nt	12%	-9%	nt	nt	56%
O=C(c1ccccc1)c1ccc2nc(N3CCN(c4ccc(F)cc4)CC3)c3nncn3c2c1	35%	1%	-14%	-8%	nt	0%
O=C1NC(=O)C(=Cc2cccc(OCCOc3ccccc3)c2)C(=O)N1	28%	-13%	-27%	-1%	-52*	?
CCNc1cc(N2CCN(C)CC2)ccc1[N+](=O)[O-]	13%	-22%	-3%	-4%	-6	33%
O=c1[nH]c(=S)n(Cc2ccco2)c(O)c1C=NCc1cccs1	13µM*	50µM*	-12%	22µM*	-69*	22µM*
CCC(C)N1C(=O)/C(=C\c2cnc(N(C)C)nc2)C(=O)NC1=S (centres undefined)	15%	2%	-1%	-7%	-57*	?
NNc1n[nH]c(=S)n1N	32%	-10%	-16%	-13%	-8	16µM*
CN(C)c1ccc(/C=C2/C(=O)NC(=O)N(CCc3ccc(F)cc3)C2=O)cc1	13%	0%	-18%	1%	?	-16%
Cc1cc(C=C2C(=O)N(C)C(=O)N(C)C2=O)c(C)n1-c1ccccc1	3%	-7%[60.1 µM]	14%	12%	-4	-1%
Cc1ccsc1/C=C1\C(=O)NC(=S)N(C)C1=O	25%	3%	79µM*	-17%	-84*	?
C=CCN1C(=O)/C(=C\c2ccc(N3CCOCC3)o2)C(=O)NC1=S	-2%	-11%	12%	28µM*	-13	?
CC1(C)C[C@H]2C=C(C=O)[C@]3(C=O)C[C@]3(C)[C@H]2C1	20µM*	?	-5%	-10%	-19	45µM*
Cc1ccc2c(C)cccc2c1	nt	-5%	13%	1%	-71*	-11%
COc1ccc(NCC(=O)N2CCCC2)cc1Cl	26%	2%	3%	1%	-4	172%
O=C1NC(=O)c2c1c1c3ccccc3n3c1c1c2c2ccccc2n1C1CCC3O1	nt	14%[60.1 µM]	nt	nt	nt	nt
CCCCCCCCc1ccc(O)cc1	nt	-30%	-7%	-18%	70	-9%
c1csc(CN2CCC3(CCNCC3)CC2)n1	nt	3%[60.1 µM]	nt	nt	nt	nt
COc1ccc2c(c1OC)CN(C)CCc1cc3c(cc1C(=O)C2)OCO3	-17%	-16%	1%	-4%	-6	126%
NC(N)=Nc1ccc2[nH]c3c(c2c1)C[C@]1(O)[C@@H]2Cc4ccc(O)c5c4[C@]1(CCN2CC1CC1)[C@@H]3O5	nt	-14%[19.4 µM]	nt	nt	nt	nt
O=C(Cn1c(=O)n(Cc2ccccc2)c(=O)c2sc3ccccc3c21)NCc1ccccc1Cl	16%	2%	25%	-7%	nt	35%
CCOC(=O)c1cc(-c2ccccc2)n(CCCC(=O)Nc2ccc(C)c(C)c2)c1C	?	-4%[60.1 µM]	?	-1%	nt	?
O=C(N/N=C/c1c(O)n(-c2ccccc2)c(=O)[nH]c1=O)c1ccncc1	-21%	-1%	12%	-11%	-27	22%
O=c1cc(C2CCNCC2)[nH][nH]1	3%	0%	-13%	14%	-4	0.89µM*
CCCCCCCCn1sccc1=O	nt	14%	-12%	0%	-77*	?
O=C(N/N=C/c1c(O)n(CCC2=CCCCC2)c(=O)[nH]c1=O)c1ccccc1	0%	-7%	-3%	-12%	-60*	2%
SMILES	POLB inh	Pol kappa inh	FEN1 inh	Pol eta inh	PI5P4Ka inh	Pol iota inh
Cc1ccc(/C=C2\C(=O)NC(=O)N(CCc3ccc(F)cc3)C2=O)o1	-11%	-31%	?	-14%	-53*	?
CC(C)NC(=O)C(C)N1CCN(S(=O)(=O)c2ccc3ccccc3c2)CC1 (centres undefined)	3%	2%	-5%	11%	-6	39%
CNc1cc(Cl)c2nonc2c1[N+](=O)[O-]	89µM*	-25%	13µM*	-13%	2	10µM*
COC[C@H]1OC(=O)c2coc3c2[C@@]1(C)C1=C(C3=O)[C@@H]2CCC(=O)[C@@]2(C)C[C@H]1OC(C)=O	nt	-26%	0%	-8%	?	89µM*
CC(=O)Oc1c2c(c(CC=C(C)C)c3c1C(=O)C1=CC4CC5C(C)(C)OC(C/C=C(\C)C(=O)O)(C4=O)[C@]15O3)OC(C)(CCC=C(C)C)C=C2 (some centres undefined)	nt	25µM*	nt	nt	nt	nt
CCn1c(C)c(C(=O)Nc2ccc(OC)cc2)c2cc(OC)ccc21	3%	-1%	18%	-21%	0	9%
CN1CC[C@@]2(C)c3cc(OC(=O)Nc4ccccc4)ccc3N(C)[C@@H]12	nt	1%[60.1 µM]	nt	nt	nt	nt
COc1ccc(COC(=O)CCNC(=O)c2ccc(Cl)cc2)cc1	nt	-24%	-1%	-15%	-1	23%
CCCOCCN(C(=O)CCl)c1c(CC)cccc1CC	nt	15%[60.1 µM]	nt	nt	nt	nt
Cc1ccc(/C=C2\C(=O)NC(=O)N(Cc3ccccc3Cl)C2=O)o1	?	?	?	79µM*	?	25µM*
O=C(N/N=C/c1c(O)n(CCC2=CCCCC2)c(=S)[nH]c1=O)c1ccccc1	-24%	-12%	-16%	-20%	-59*	-1%
COC(=O)/C(C)=C\CC12OC(C)(C)C3CC(C=C4C(=O)c5c(OC)c6c(c(CC=C(C)C)c5OC431)OC(C)(CCC=C(C)C)C=C6)C2=O (centres undefined)	nt	-24%[60.1 µM]	nt	nt	nt	nt
CC(C)c1ccc(NC(=O)C2CCC(CNS(=O)(=O)c3ccc4c(c3)CCCC(=O)N4)CC2)cc1 (centres undefined)	14%	19%	2%	-12%	nt	?
COc1ccc(Nc2c(-c3cc(Br)ccc3O)nc3ncccn23)cc1OC	2%	3%	-29%	?	nt	-6%
CN1C(=O)/C(=C/c2ccc(Cl)s2)C(=O)NC1=S	4%	-24%	-24%	?	-80*	?
CN1/C(=C\C=C\C2=[N+](C)c3ccc4ccccc4c3C2(C)C)C(C)(C)c2ccccc21	79µM*	nt	nt	nt	nt	nt
CN1C(=O)/C(=C\c2ccc(N3CCCCCC3)cc2)C(=O)NC1=S	-29%	-15%	-8%	-11%	-56*	-10%
O=C(N/N=C/c1c(O)n(Cc2ccc(F)cc2)c(=O)[nH]c1=O)c1ccccc1	17%	2%	?	-21%	?	28%
